Read-out in test [1]: Tissue Factor, F3 (gene 2152)
As to the kind of experiment: BSK_CASM3C_TissueFactor: BioMAP Diversity Plus: CASM3C Assay for Tissue Factor Biomarker Activity (AID 2283052).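 Note: cell surface tissue factor protein level read by ELISA.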 The note with it: primary human coronary artery smooth muscle cells; actives raise or lower the signal.

Read-out in test [2]: Interferon-gamma inducible Protein 10 (IP10), CXCL10 (gene 3627)
Description: BSK_hDFCGF_IP10: BioMAP Diversity Plus: hDFCGF Assay for Interferon-gamma inducible Protein 10 (IP10) Biomarker Activity (AID 2283053). The note with it: primary human foreskin fibroblasts; actives raise or lower the signal. In outline: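 Human foreskin fibroblast primary cells (hDFCGF system) were dosed with chemical and assayed at 24 h; IP-10 measured by ELISA. Activity fitted bidirectionally relative to DMSO negative control as baseline.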

Read-out in test [3]: Urokinase-type plasminogen activator receptor (uPAR), PLAUR (gene 5329)
Description: BSK_CASM3C_uPAR: BioMAP Diversity Plus: CASM3C Assay for Urokinase-type plasminogen activator receptor (uPAR) Biomarker Activity (AID 2283054).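 Note: cell-surface uPAR protein level quantified by ELISA.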 The settings on record: primary human coronary artery smooth muscle cells; actives raise or lower the signal.

Read-out in test [4]: Vascular cell adhesion molecule 1 (VCAM1), VCAM1 (gene 7412)
As to the kind of experiment: BSK_CASM3C_VCAM1: BioMAP Diversity Plus: CASM3C Assay for Vascular cell adhesion molecule 1 (VCAM1) Biomarker Activity (AID 2283055).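 Note: VCAM-1 protein level quantified by ELISA on the cells.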 The settings on record: primary human coronary artery smooth muscle cells; actives raise or lower the signal.

Read-out in test [5]: Collagen III, COL3A1 (gene 1281)
Description: BSK_hDFCGF_CollagenIII: BioMAP Diversity Plus: hDFCGF Assay for Collagen III Biomarker Activity (AID 2283056). The settings on record: primary human foreskin fibroblasts; actives raise or lower the signal. In outline:
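Human foreskin primary fibroblasts were exposed to test chemicals for 24 h, after which collagen III was quantified by ELISA. Activity was fitted bidirectionally against DMSO as negative control and baseline.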

Read-out in test [6]: Epidermal growth factor receptor (EGFR), EGFR (gene 1956)
As to the kind of experiment: BSK_hDFCGF_EGFR: BioMAP Diversity Plus: hDFCGF Assay for Epidermal growth factor receptor (EGFR) Biomarker Activity (AID 2283057). The note with it: primary human foreskin fibroblasts; actives raise or lower the signal. In outline:
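Primary human foreskin fibroblasts were exposed to compound for 24 h, after which cell-surface EGFR was quantified by ELISA. Activity was fitted bidirectionally against the DMSO negative control as baseline.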

Read-out in test [7]: Interleukin-8 (IL8), CXCL8 (gene 3576)
Description: BSK_hDFCGF_IL8: BioMAP Diversity Plus: hDFCGF Assay for Interleukin-8 (IL8) Biomarker Activity (AID 2283058). The settings on record: primary human foreskin fibroblasts; actives raise or lower the signal. In a few lines: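 hDFCGF human dermal fibroblasts; 24 h chemical exposure; IL-8 by ELISA; bidirectional curve fit vs DMSO baseline; gain or loss of signal scored.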

The nature of test [8]: BSK_hDFCGF_Proliferation: Cell Proliferation Assessment in the BioMAP Diversity Plus: hDFCGF Assay (AID 2283059).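 Note: curves fitted for both rise and fall of signal versus DMSO baseline.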 The note with it: primary human foreskin fibroblasts. In outline: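 Sub-confluent human foreskin fibroblast cultures receive test chemical […]. Relative cell number is quantified by sulforhodamine B staining (0.1%, after 10% TCA fixation) at 560 nm, with bidirectional fitting referenced to DMSO.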

Read-out in test [9]: Macrophage colony-stimulating factor (MCSF), CSF1 (gene 1435)
Description: BSK_hDFCGF_MCSF: BioMAP Diversity Plus: hDFCGF Assay for Macrophage colony-stimulating factor (MCSF) Biomarker Activity (AID 2283060). The note with it: primary human foreskin fibroblasts; actives raise or lower the signal. In outline: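 Human foreskin primary fibroblasts were treated with test chemical for 24 h, and M-CSF was then measured by ELISA. Data were fitted bidirectionally against DMSO as the negative control and activity baseline.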

The nature of test [10]: BSK_hDFCGF_SRB: Viability Assessment in the BioMAP Diversity Plus: hDFCGF Assay (AID 2283061).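 Note: cells exposed to compound for 24 h before the read.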 The note with it: primary human foreskin fibroblasts. In a few lines: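 Human foreskin primary fibroblasts were treated with compound and assessed 24 h after dosing. Total protein was measured by sulforhodamine B staining (0.1% SRB after 10% TCA fixation, 560 nm read) as a cytotoxicity marker, with bidirectional fitting against DMSO baseline.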

Read-out in test [11]: TIMP metallopeptidase inhibitor 1 (TIMP1), TIMP1 (gene 7076)
Description: BSK_hDFCGF_TIMP1: BioMAP Diversity Plus: hDFCGF Assay for TIMP metallopeptidase inhibitor 1 (TIMP1) Biomarker Activity (AID 2283062). The note with it: primary human foreskin fibroblasts; actives raise or lower the signal. In outline:
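Primary human foreskin fibroblasts in the hDFCGF system were dosed with compound for 24 h, then TIMP-1 was measured by ELISA. Activity was fitted bidirectionally relative to DMSO control; parallel SRB staining assessed cytotoxicity.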

Read-out in test [12]: Monokine induced gamma interferon (MIG), CXCL9 (gene 4283)
Description: BSK_hDFCGF_MIG: BioMAP Diversity Plus: hDFCGF Assay for Monokine induced gamma interferon (MIG) Biomarker Activity (AID 2283063). The settings on record: primary human foreskin fibroblasts; actives raise or lower the signal. In a few lines:
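ELISA read-out of MIG from primary human dermal fibroblasts 24 h post-dosing. Gain or loss of signal fitted bidirectionally, DMSO as baseline.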

Read-out in test [13]: Matrix Metallopeptidase 1 (MMP1), MMP1 (gene 4312)
Description: BSK_hDFCGF_MMP1: BioMAP Diversity Plus: hDFCGF Assay for Matrix Metallopeptidase 1 (MMP1) Biomarker Activity (AID 2283064). The settings on record: primary human foreskin fibroblasts; actives raise or lower the signal. In outline: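 hDFCGF primary fibroblasts (human foreskin); chemical added; 24 h; MMP1 by ELISA; bidirectional fit vs DMSO.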

Read-out in test [14]: Vascular cell adhesion molecule 1 (VCAM1), VCAM1 (gene 7412)
As to the kind of experiment: BSK_hDFCGF_VCAM1: BioMAP Diversity Plus: hDFCGF Assay for Vascular cell adhesion molecule 1 (VCAM1) Biomarker Activity (AID 2283065). The note with it: primary human foreskin fibroblasts; actives raise or lower the signal. In a few lines: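 Primary human foreskin fibroblasts (hDFCGF system) were dosed with chemical and VCAM-1 was measured by ELISA 24 h later. Bidirectional curve fitting used DMSO as negative control and activity baseline.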

Read-out in test [15]: Plasminogen activator inhibitor-1 (PAI1), SERPINE1 (gene 5054)
Description: BSK_hDFCGF_PAI1: BioMAP Diversity Plus: hDFCGF Assay for Plasminogen activator inhibitor-1 (PAI1) Biomarker Activity (AID 2283066). The note with it: primary human foreskin fibroblasts; actives raise or lower the signal. In a few lines:
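Human foreskin fibroblasts in the hDFCGF system were dosed with compound for 24 h; PAI-1 was quantified by ELISA. Bidirectional curve fitting used DMSO as negative control and baseline.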

Read-out in test [16]: Intercellular Adhesion Molecule 1 (ICAM1), ICAM1 (gene 3383)
Description: BSK_KF3CT_ICAM1: BioMAP Diversity Plus: KF3CT Assay for Intercellular Adhesion Molecule 1 (ICAM1) Biomarker Activity (AID 2283067). The note with it: primary human keratinocytes with fibroblasts; actives raise or lower the signal. In outline:
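Human keratinocyte plus foreskin fibroblast primary co-culture was exposed to chemical for 24 h. ICAM-1 was then quantified by ELISA, and the data were fit bidirectionally against DMSO as the negative control and baseline.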

Read-out in test [17]: Interferon-gamma inducible Protein 10 (IP10), CXCL10 (gene 3627)
Description: BSK_KF3CT_IP10: BioMAP Diversity Plus: KF3CT Assay for Interferon-gamma inducible Protein 10 (IP10) Biomarker Activity (AID 2283068). The settings on record: primary human keratinocytes with fibroblasts; actives raise or lower the signal. In outline: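 ELISA read-out of IP-10 after 24 h chemical dosing of human skin primary co-culture (keratinocytes, foreskin fibroblasts). Gain or loss of signal relative to DMSO, bidirectional curve fit.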

Test [18] in a line: BSK_KF3CT_SRB: Viability Assessment in the BioMAP Diversity Plus: KF3CT Assay (AID 2283069).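 Note: fitted for both signal gain and loss against DMSO baseline.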 The settings on record: primary human keratinocytes with fibroblasts. In a few lines:
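Keratinocytes co-cultured with foreskin fibroblasts (human primary); chemical added, 24 h; fix 10% TCA, stain 0.1% SRB, A560. Bidirectional fit vs DMSO.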

Read-out in test [19]: Interleukin-1 alpha (IL1a), IL1A (gene 3552)
As to the kind of experiment: BSK_KF3CT_IL1a: BioMAP Diversity Plus: KF3CT Assay for Interleukin-1 alpha (IL1a) Biomarker Activity (AID 2283070). The note with it: primary human keratinocytes with fibroblasts; actives raise or lower the signal. In a few lines: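 Chemicals were dosed onto co-cultured human keratinocytes and foreskin fibroblasts, IL-1a was quantified by ELISA at 24 h, and activity was fitted in both directions relative to DMSO controls.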

Read-out in test [20]: TIMP metallopeptidase inhibitor 2 (TIMP2), TIMP2 (gene 7077)
As to the kind of experiment: BSK_KF3CT_TIMP2: BioMAP Diversity Plus: KF3CT Assay for TIMP metallopeptidase inhibitor 2 (TIMP2) Biomarker Activity (AID 2283071). The note with it: primary human keratinocytes with fibroblasts; actives raise or lower the signal. In outline: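 Human primary keratinocyte/foreskin fibroblast co-culture dosed with chemical and sampled at 24 h. TIMP-2 levels quantified by ELISA; bidirectional fitting against DMSO negative control as baseline.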

The source made the active and inactive calls. Rule for the calls: active = hit-call score of the fitted dose curve at least 0.9, where 1 is the maximum; inactive = score below 0.9.

Take `COc1cc(S(=O)(=O)O)c(C)cc1N=Nc1c(O)ccc2cc(S(=O)(=O)O)ccc12`: the result in test [1], in [2], in test [3], in test [4], in test [5] and in test [6] was inactive. Besides, the result in [7], in test [8], in test [9], in test [10], in test [11] and in test [12] was inactive. Moreover, the result in test [13], in [14], in [15], in [16], in test [17] and in [18] was inactive. In test [19], the result was inactive.
For the compound `Cc1nc(-c2ccc3c(c2)CCN(CCC2CCC(NC(=O)/C=C/c4ccc(F)cc4)CC2)CC3)no1` (configuration not stated), the outcome in test [1], in test [2], in test [3], in test [5], in test [6] and in test [7] was inactive. Also, the outcome in test [9], in test [10], in [11], in test [12], in test [13] and in [14] was inactive. In addition, the result in test [15], in [16], in test [17], in [18] and in test [19] was inactive. Moreover, the AC50 in test [4] was 6.35 µM (active).
For the compound `CCCCCCCC=O`, the outcome in test [1], in [2], in test [3], in test [4], in test [5] and in test [6] was inactive. For the same compound, the result in [7], in test [9], in [10], in test [11], in test [12] and in test [13] was inactive. Moreover, the outcome in [14], in test [15], in [16], in test [17], in test [18] and in [19] was inactive.
As for `CCCc1cc(=O)[nH]c(=S)[nH]1`, the outcome in [1], in test [2], in [3], in test [4], in test [5] and in test [6] was inactive. Further, the result in test [7], in [8], in test [9], in test [10], in test [11] and in test [12] was inactive. Also, the outcome in test [13], in [14], in test [15], in test [16], in [17] and in test [18] was inactive. For the same compound, the outcome in test [19] was inactive.
Turning to `Nc1ccc2c(c1)C(=O)c1ccccc1C2=O`, the outcome in test [1], in test [2], in test [4], in [5], in test [6] and in test [7] was inactive. Moreover, the result in test [9], in [10], in test [11], in test [12], in test [13] and in test [14] was inactive. Moreover, the result in [15], in [16], in [17], in [18] and in test [19] was inactive. Also, the AC50 was 20 µM (active) in test [3] and 4.98 µM (active) in test [8].
Turning to `CCCCCCCCCCO`, the outcome in [1], in [2], in test [3], in test [4], in [5] and in test [6] was inactive. Further, the outcome in test [7], in test [8], in test [9], in test [10], in test [11] and in test [12] was inactive. Further, the outcome in [13], in test [14], in test [15], in test [16], in test [17] and in test [18] was inactive. Moreover, the outcome in test [19] and in test [20] was inactive.
With `NS(=O)(=O)c1cc2c(cc1Cl)NCNS2(=O)=O`, the result in test [1], in test [2], in test [3], in test [4], in test [5] and in test [6] was inactive. Moreover, the outcome in test [7], in test [8], in test [9], in test [10], in test [11] and in test [12] was inactive. Further, the outcome in test [13], in test [14], in test [15], in test [16], in test [17] and in [18] was inactive. Also, in test [19], the outcome was inactive.

The record behind these values is PubChem BioAssay (EPA / NIEHS).
